# Values without a mark were called inactive. Inconclusive results are not listed. Entries that show only a call come without a potency. The source made the active and inactive calls. Unless noted, calls follow the shape of the dose curve; as a rule, active = well fitted curve in the direction sought with a large enough effect in the repeat runs; inconclusive = weak or mixed curves; inactive = no such curve, though single readings can be large; an effect the other way counts as inactive or inconclusive.
# Columns and labels:
# [1] = target: Thyrotropin receptor (Homo sapiens) (UniProt P16473); assay: qHTS assay to identify small molecule antagonists of the thyroid stimulating hormone receptor (TSHR) signaling pathway (AID 1259385; calls by dose curve; also: nearly all actives have a fitted effect of over 20% in size)
# Sequence of Thyrotropin receptor (Homo sapiens) (P16473 whole entry, looked up): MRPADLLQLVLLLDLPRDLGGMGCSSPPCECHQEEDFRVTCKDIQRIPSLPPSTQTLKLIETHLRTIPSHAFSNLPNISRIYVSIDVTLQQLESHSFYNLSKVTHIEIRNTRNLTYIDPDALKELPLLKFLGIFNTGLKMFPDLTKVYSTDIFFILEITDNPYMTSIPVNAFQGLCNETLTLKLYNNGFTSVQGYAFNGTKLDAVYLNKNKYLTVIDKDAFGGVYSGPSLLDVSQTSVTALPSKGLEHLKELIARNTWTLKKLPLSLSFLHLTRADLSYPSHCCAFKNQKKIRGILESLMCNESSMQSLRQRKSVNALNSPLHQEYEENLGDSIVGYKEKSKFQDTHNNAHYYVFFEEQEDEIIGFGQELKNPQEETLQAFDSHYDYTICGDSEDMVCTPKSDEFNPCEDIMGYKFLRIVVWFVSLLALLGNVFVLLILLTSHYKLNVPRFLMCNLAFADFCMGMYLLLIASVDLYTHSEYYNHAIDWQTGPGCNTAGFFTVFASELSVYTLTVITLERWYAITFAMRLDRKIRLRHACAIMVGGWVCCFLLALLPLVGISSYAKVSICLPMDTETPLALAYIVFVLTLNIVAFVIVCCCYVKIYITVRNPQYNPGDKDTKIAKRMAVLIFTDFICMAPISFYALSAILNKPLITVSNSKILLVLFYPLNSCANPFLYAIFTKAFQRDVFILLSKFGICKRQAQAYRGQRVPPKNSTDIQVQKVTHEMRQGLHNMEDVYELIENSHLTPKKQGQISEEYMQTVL
# In short: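 TSHR-HEK293 cells (800/well) plated 18 h, then compounds with Ro20-1724 and TSH at 1.5 ng/mL final, 30 min at room temperature. cAMP quantified by HTRF (cAMP-d2/anti-cAMP-cryptate, 1 h); 15 concentrations in triplicate.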
# [2] = qHTS assay to identify small molecule agonists of the estrogen receptor alpha (ER-alpha) signaling pathway in the presence of an antagonist - cell viability counter screen (AID 1259386);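 also: series mostly up to about 92 µM; cells exposed to compounds for 22 h at 37 °C before the viability read; nearly all actives have a fitted effect of over 30% in size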
# In short: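 Fluorescent CellTiter-Fluor viability signal from VM7Luc4E2 cells, with the reagent added during the final hour of a 22hr compound exposure at 37C in the presence of 10.0nM ICI-182,780.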
# [3] = target: Progesterone receptor (Homo sapiens) (UniProt P06401); assay: qHTS assay to identify small molecule agonists of the progesterone receptor (PR) signaling pathway (AID 1346784; calls by dose curve; also: nearly all actives have a fitted effect of over 30% in size)
# Sequence of Progesterone receptor (Homo sapiens) (P06401 whole entry, looked up): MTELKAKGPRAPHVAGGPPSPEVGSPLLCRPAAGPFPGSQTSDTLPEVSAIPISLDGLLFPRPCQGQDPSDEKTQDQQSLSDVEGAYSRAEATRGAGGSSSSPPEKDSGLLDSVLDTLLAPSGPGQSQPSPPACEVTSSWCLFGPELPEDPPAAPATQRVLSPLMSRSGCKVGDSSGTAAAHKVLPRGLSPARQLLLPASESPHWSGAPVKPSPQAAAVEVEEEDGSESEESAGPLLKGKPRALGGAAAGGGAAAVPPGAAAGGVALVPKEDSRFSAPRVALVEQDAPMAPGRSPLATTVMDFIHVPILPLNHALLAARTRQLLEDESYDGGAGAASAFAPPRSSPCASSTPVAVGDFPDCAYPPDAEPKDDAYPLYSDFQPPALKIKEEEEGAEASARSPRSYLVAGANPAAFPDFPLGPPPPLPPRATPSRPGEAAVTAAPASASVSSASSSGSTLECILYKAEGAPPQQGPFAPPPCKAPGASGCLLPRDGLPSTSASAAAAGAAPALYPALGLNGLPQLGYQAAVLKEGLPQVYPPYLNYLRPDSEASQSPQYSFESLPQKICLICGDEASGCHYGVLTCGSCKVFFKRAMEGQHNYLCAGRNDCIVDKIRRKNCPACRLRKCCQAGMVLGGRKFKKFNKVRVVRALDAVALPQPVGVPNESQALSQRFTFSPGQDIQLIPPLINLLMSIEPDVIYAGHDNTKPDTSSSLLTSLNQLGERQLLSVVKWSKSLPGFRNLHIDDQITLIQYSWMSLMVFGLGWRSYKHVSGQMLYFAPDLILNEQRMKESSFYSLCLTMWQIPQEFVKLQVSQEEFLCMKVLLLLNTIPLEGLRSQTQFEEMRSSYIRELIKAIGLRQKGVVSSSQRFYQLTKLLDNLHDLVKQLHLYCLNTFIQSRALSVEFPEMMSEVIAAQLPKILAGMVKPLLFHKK
# In short: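 Fluorescence from LiveBLAzer B/G FRET substrate cleavage (2 hr, RT) reported PR activation in PR-UAS-bla HEK 293T cells treated 16 hr at 37C/5% CO2 with compounds; medium contained 2% charcoal-stripped FBS.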
# [4] = target: Progesterone receptor (Homo sapiens) (UniProt P06401); assay: qHTS assay to identify small molecule antagonists of the progesterone receptor (PR) signaling pathway (AID 1346795; active = well fitted inhibition curve with a large enough effect in the signal ratio in the repeat runs, not every such curve was filed as active; the % refers to the signal ratio; also: potency is read from the fitted curve at half-maximal effect)
# In short: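 Fluorescence intensity measured 2 hr after adding beta-lactamase FRET substrate to PR-UAS-bla HEK293T cells that had been co-treated 16 hr with compound and 1 nM R5020 (final concentration) in 2% charcoal-stripped FBS.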
# [5] = qHTS assay to identify small molecule agonists of the progesterone receptor (PR) signaling pathway - cell viability counter screen (AID 1346799; calls by dose curve; also: nearly all actives have a fitted effect of over 45% in size)
# In short: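 In parallel with the beta-lactamase readout, cytotoxicity toward PR-UAS-bla HEK293T cells was measured by CellTiter-Glo luminescence following 16 hr compound incubation in 2% charcoal-stripped FBS medium.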
# [6] = qHTS assay to identify small molecule antagonists of the TGF-beta/Smad signaling pathway - cell viability counter screen (AID 1346824); also: nearly all actives have a fitted effect of over 50% in size
# In short: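 SBE-bla HEK 293T cells, incubated overnight, then compound plus 0.25 ng/mL TGF-beta1 (stock added) for 5 hr at 37 C. Viability was read in the same wells by CellTiter-Glo luminescence after 30 min at room temperature.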
# [7] = qHTS assay to identify small molecule agonists of the TGF-beta/Smad signaling pathway - cell viability counter screen (AID 1346829); also: top concentration of the series differs between compounds; nearly all actives have a fitted effect of over 45% in size
# In short: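 After overnight seating at 37 C and 5% CO2, reporter cells got compounds for 5 hr and FRET substrate for 2 hr; cell viability then came from CellTiter-Glo luminescence.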
# [8] = qHTS assay to identify small molecule agonists of the TGF-beta/Smad signaling pathway (AID 1346859; active = well fitted activation curve with a large enough effect in the signal ratio in the repeat runs, not every such curve was filed as active; the % refers to the signal ratio; also: series mostly up to about 77 µM)
# In short: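 After overnight seeding, SBE-bla HEK 293T cells are dosed with compounds in DMSO and kept 5 hr at 37 C, 5% CO2. LiveBLAzer-type FRET substrate is then applied for 2 hr at room temperature.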
# [9] = target: Thyrotropin-releasing hormone receptor (Homo sapiens) (UniProt P34981); assay: qHTS assay to identify small molecule antagonists of the thyrotropin-releasing hormone receptor (TRHR) signaling pathway (AID 1346877; active = well fitted inhibition curve with a large enough effect in the repeat runs, not every such curve was filed as active; also: series mostly up to about 51 µM)
# Sequence of Thyrotropin-releasing hormone receptor (Homo sapiens) (P34981 whole entry, looked up): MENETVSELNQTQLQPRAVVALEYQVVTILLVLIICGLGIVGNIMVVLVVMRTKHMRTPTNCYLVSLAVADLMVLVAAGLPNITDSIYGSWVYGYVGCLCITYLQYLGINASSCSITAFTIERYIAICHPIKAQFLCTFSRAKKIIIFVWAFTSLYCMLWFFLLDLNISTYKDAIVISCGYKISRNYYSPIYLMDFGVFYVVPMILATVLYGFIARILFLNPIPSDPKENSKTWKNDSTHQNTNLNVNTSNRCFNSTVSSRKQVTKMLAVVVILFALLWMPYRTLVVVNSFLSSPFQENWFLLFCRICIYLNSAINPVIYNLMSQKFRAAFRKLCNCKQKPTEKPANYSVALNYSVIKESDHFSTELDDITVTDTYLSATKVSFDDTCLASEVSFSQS
# In short: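 In this cell-based calcium flux format, HEK293 cells expressing TRHR received test compound for 5 min before the agonist TRH (1 nM final). Dye loading lasted 2 h at 37 °C.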
# [10] = target: Thyrotropin-releasing hormone receptor (Homo sapiens) (UniProt P34981); assay: qHTS assay to identify small molecule agonists of the thyrotropin-releasing hormone receptor (TRHR) signaling pathway (AID 1346891; calls by dose curve; also: series mostly up to about 58 µM)
# In short: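 Compounds were tested as agonists at 15 concentrations, in triplicate, on TRHR-Hek293 cells; calcium-sensitive dye fluorescence was recorded for 3 min following addition.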
# [11] = Caspase-3/7 induction in HepG2 cells by small molecules, qHTS assay (AID 1346978); also: nearly all actives have a fitted effect of over 15% in size
# In short: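 Wild-type HepG2 cells, 2,000/well, settled 5 hr at 37 C and 5% CO2, then compound-treated for 17 hr; caspase-3/7 activity read by luminescent Caspase-Glo 3/7 after 30 min at room temperature.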
# [12] = Caspase-3/7 induction in CHO-K1 cells by small molecules, qHTS cell viability counter screen (AID 1346979); also: nearly all actives have a fitted effect of over 35% in size
# In short: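 Viability readout by fluorescence (CellTiter-Fluor) on wild-type CHO-K1 cells exposed for 16hr at 37C and 5% CO2 to compounds delivered in DMSO; reagent incubated 1hr before reading.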
# [13] = Caspase-3/7 induction in CHO-K1 cells by small molecules, qHTS assay (AID 1346980); also: nearly all actives have a fitted effect of over 15% in size
# In short: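 Wild-type CHO-K1 cells exposed to compounds for 17hr at 37 C, 5% CO2. Caspase-3/7 activity then measured by Caspase-Glo 3/7 luminescence after 30min at room temperature.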
# [14] = target: Nuclear receptor subfamily 1 group I member 2 (Homo sapiens) (UniProt O75469); assay: Human pregnane X receptor (PXR) small molecule agonists, qHTS assay (AID 1346982); also: nearly all actives have a fitted effect of over 35% in size; also: potency is read from the fitted curve at half-maximal effect
# Sequence of Nuclear receptor subfamily 1 group I member 2 (Homo sapiens) (O75469 whole entry, looked up): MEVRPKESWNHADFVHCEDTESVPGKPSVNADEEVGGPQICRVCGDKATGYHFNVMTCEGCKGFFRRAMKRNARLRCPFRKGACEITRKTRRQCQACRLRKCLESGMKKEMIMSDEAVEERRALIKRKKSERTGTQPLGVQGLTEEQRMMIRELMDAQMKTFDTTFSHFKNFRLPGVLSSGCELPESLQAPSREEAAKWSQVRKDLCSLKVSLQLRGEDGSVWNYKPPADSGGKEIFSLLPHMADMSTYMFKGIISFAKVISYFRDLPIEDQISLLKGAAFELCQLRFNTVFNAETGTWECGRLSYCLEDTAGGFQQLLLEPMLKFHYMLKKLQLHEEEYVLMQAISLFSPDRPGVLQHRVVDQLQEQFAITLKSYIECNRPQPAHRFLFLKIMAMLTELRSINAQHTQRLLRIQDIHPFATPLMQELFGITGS
# In short: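 Luminescence (ONE-Glo, 30 min RT) after 24 hr compound exposure of PXR-Luc HepG2 cells; cells rested 5 hr post-plating in 5% charcoal-stripped FBS medium.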
# [15] = Human pregnane X receptor (PXR) small molecule agonists, qHTS cell viability counter screen (AID 1346977); also: nearly all actives have a fitted effect of over 50% in size
# In short: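 Viability counter screen: CellTiter-Fluor signal in PXR-Luc HepG2 cells, 24hr compound exposure, 37C, 5% CO2.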
# [16] = Caspase-3/7 induction in HepG2 cells by small molecules, qHTS cell viability counter screen (AID 1346981); also: series mostly up to about 92 µM; nearly all actives have a fitted effect of over 30% in size
# In short: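 Counter screen for cytotoxicity: HepG2 exposed 16 hr to compounds, then CellTiter-Fluor viability signal (fluorescence, 1 hr reagent incubation).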
# [17] = qHTS assay to identify small molecule antagonists of the progesterone receptor (PR) signaling pathway - cell viability counter screen (AID 1346798); also: series mostly up to about 92 µM; nearly all actives have a fitted effect of over 50% in size
# In short: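 CellTiter-Glo luminescence; PR-UAS-bla HEK293T, 3,000 cells/well; compound + R5020, 16 hr, 37C/5% CO2; 30 min RT before read.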
# [18] = target: Nuclear receptor subfamily 1 group I member 2 (Rattus norvegicus) (UniProt Q9R1A7); assay: Rat pregnane X receptor (rPXR) activation by small molecules, qHTS assay (AID 1346983); conditions: rPXR luciferase reporter cells, One-Glo luminescence, 24 h; max activation: hits give high values; also: nearly all actives have a fitted effect of over 20% in size
# Sequence of Nuclear receptor subfamily 1 group I member 2 (Rattus norvegicus) (Q9R1A7 whole entry, looked up): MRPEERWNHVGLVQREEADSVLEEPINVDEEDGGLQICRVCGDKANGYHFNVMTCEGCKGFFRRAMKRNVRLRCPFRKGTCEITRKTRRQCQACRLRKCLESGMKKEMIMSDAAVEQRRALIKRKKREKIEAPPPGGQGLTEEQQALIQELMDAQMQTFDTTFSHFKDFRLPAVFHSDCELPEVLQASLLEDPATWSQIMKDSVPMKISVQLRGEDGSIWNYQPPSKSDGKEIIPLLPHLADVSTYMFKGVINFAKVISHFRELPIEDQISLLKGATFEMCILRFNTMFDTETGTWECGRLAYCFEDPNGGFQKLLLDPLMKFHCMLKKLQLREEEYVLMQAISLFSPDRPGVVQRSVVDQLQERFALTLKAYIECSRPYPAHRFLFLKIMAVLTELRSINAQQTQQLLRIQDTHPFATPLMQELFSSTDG
# In short: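 Cell-based rPXR activation assay: rPXR cells, 2,000 per well, rested 5hr at 37 C, then exposed to compounds in DMSO for 24 hr at 37 C. Luciferase activity read by One-Glo luminescence after 30 min at room temperature.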
# [19] = target: Nuclear receptor subfamily 1 group I member 2 (Homo sapiens) (UniProt O75469); assay: CYP3A4 induction through human pregnane X receptor (PXR) by small molecules, qHTS assay (AID 1346984); also: nearly all actives have a fitted effect of over 40% in size; also: potency is read from the fitted curve at half-maximal effect
# In short: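 DPX-2 reporter cells; 24h cpd, 37C; Luciferin-IPA 3uM final x3h; One-Glo 30 min RT; lumi read.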
# [20] = target: Nuclear receptor subfamily 1 group I member 2 (Homo sapiens) (UniProt O75469); assay: Human pregnane X receptor (PXR) activation by small molecules, qHTS assay (AID 1346985); also: nearly all actives have a fitted effect of over 40% in size; also: potency is read from the fitted curve at half-maximal effect
# In short: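 DPX-2 cells (HepG2 co-transfected with a PXR response element and a CYP3A4-promoter luciferase construct) were seeded at 2,000 per well, rested 5 hr at 37C, then exposed to DMSO-dissolved compounds for 24 hr. Activation was read as luciferase luminescence.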
SMILES,Potency [1],Potency [2],Potency [3],Potency [4],Potency [5],outcome [6],outcome [7],outcome [8],outcome [9],Potency [10],Potency [11],Potency [12],outcome [13],Potency [14],Potency [15],Potency [16],Potency [17],max activation [18] [%],Potency [19],Potency [20]
COc1cc(C)ccc1C(C)C,inactive,inactive,inactive,inactive,inactive,inactive,inactive,inactive,inactive,inactive,inactive,inactive,inactive,inactive,,,,,,
CCOc1ccc(OCC)c(Cl)c1,inactive,inactive,inactive,,inactive,inactive,inactive,,inactive,inactive,,,inactive,inactive,inactive,inactive,,,,
CC1=C2[C@H](/C=C(\C)C(=O)O)CC[C@@H](C)[C@H]2CC1,inactive,inactive,inactive,,inactive,inactive,inactive,,inactive,inactive,inactive,inactive,inactive,56.5 µM (active),,,inactive,,,
CC(C)O,inactive,inactive,inactive,,inactive,inactive,inactive,inactive,inactive,inactive,inactive,inactive,inactive,inactive,inactive,inactive,,-2.1,inactive,inactive
COc1ccccc1OCC(O)COC(N)=O (stereo not drawn),inactive,inactive,inactive,inactive,inactive,inactive,inactive,inactive,,inactive,inactive,inactive,inactive,inactive,inactive,inactive,,0.101,inactive,inactive
CN1CCN(C2=Nc3cc(F)ccc3Cc3ccccc32)CC1,inactive,inactive,inactive,18.8 µM (active),inactive,inactive,inactive,inactive,inactive,inactive,inactive,inactive,inactive,inactive,,,,2.35,25.1 µM (active),22.4 µM (active)
CCCCCCCCCC#N,inactive,inactive,inactive,,,inactive,inactive,inactive,inactive,inactive,inactive,inactive,inactive,,,inactive,,,,
CN1CCN(c2c(F)cc3c(=O)c(C(=O)O)cn4c3c2SCC4)CC1,inactive,inactive,,inactive,inactive,inactive,inactive,inactive,inactive,inactive,inactive,inactive,inactive,inactive,inactive,inactive,inactive,-4.92,inactive,inactive
CCOC(=O)C(Br)c1ccccc1 (stereo not drawn),inactive,inactive,,inactive,inactive,inactive,inactive,inactive,,,inactive,inactive,inactive,inactive,,inactive,inactive,,,
CN(C)Cc1ccccc1,inactive,inactive,,inactive,inactive,inactive,inactive,inactive,,inactive,inactive,inactive,inactive,inactive,inactive,inactive,,,,
c1ccc(CN(CC2=NCCN2)c2ccccc2)cc1,inactive,inactive,inactive,,inactive,inactive,inactive,,,,inactive,inactive,inactive,inactive,,,,-0.824,inactive,inactive

# — PubChem BioAssay (Tox21)
